# GLS inhibitor = qHTS for Inhibitors of Glutaminase (GLS). Potency, µM (highest dose often 45.5 µM), usual class: inhibitors. 410,000 tested, 0.21% active. Glutaminase kidney isoform, mitochondrial (Homo sapiens), O94925. GLS enzymatic activity, qHTS titration. AID 624170, 2012
#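 Read-out is an Amplex red fluorescence increase coupled through glutamate oxidase and HRP, measured before and after 30 min room-temperature incubation. hKGA is in 45 mM KH2PO4 (pH 8.2) with 0.02% Tween-20; glutamine added as 1mM solution.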
# HP1b binding inh = HTS for Inhibitors of HP1-beta Chromodomain Interactions with Methylated Histone Tails. Chromobox protein homolog 1 (Homo sapiens), P83916. AlphaScreen HP1-beta / biotin-H3K9me3 peptide binding. 390,000 tested, 0.56% active. AID 540317, 2011. Potency, µM (top dose mostly 114 µM), usual class: inhibitors; note: nearly all actives have a fitted effect of over 70% in size
#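 AlphaScreen: HP1-beta (50 nM) preformed 30 min with biotin-H3(1-18)K9me3 peptide (50 nM) in PBS pH 7.4, 0.01% Tween-20. Compound added for 30 min at RT, then streptavidin donor/nickel chelate acceptor beads (10 ug/mL) for 30 min.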
# BAZ2B inh = qHTS Assay for Inhibitors of BAZ2B. AlphaScreen BAZ2B-H3K14Ac peptide displacement. Potency, µM (series often up to 114 µM), hits mostly inhibitors. 360,000 tested, 4.4% active. AID 504333, 2011; note: nearly all actives have a fitted effect of over 60% in size
#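 AlphaScreen displacement: compounds (up to 110uM) incubated 30 min at room temperature with a preformed 50 nM BAZ2B/50 nM biotinylated H3K14Ac peptide complex in PBS pH 7.4 with Tween-20. Donor and acceptor beads at 10 ug/mL final added, 20 min light-protected before reading.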
# G9a inh = qHTS Assay for Inhibitors of Histone Lysine Methyltransferase G9a; Histone-lysine N-methyltransferase EHMT2 (Homo sapiens), Q96KQ7; 350,000 tested, 8.8% active; G9a H3K9 monomethylation, AlphaScreen, 2 h; Potency, µM (top dose mostly 102 µM), usual class: inhibitors; note: nearly all actives have a fitted effect of over 75% in size
#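 Chemiluminescent proximity detection of H3K9 monomethylation, read after 10 min bead incubation in the dark. Reaction: 20 nM G9a, 500 nM biotin-H3K9 peptide, 20 uM SAM cofactor, 2 h, room temperature, following 15 min enzyme-compound preincubation.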
# JMJD2A Tudor inh = qHTS Assay for Inhibitors of JMJD2A-Tudor Domain; Lysine-specific demethylase 4A (Homo sapiens), O75164; 390,000 tested, 4.4% active; AlphaScreen JMJD2A-Tudor / H3K4me3 peptide binding; Potency, µM (titrated, usually from 114 µM), actives largely listed as inhibitors; AID 504339, 2011; note: nearly all actives have a fitted effect of over 50% in size
# Target sequence (O75164 whole entry, looked up, the tested form may be a part): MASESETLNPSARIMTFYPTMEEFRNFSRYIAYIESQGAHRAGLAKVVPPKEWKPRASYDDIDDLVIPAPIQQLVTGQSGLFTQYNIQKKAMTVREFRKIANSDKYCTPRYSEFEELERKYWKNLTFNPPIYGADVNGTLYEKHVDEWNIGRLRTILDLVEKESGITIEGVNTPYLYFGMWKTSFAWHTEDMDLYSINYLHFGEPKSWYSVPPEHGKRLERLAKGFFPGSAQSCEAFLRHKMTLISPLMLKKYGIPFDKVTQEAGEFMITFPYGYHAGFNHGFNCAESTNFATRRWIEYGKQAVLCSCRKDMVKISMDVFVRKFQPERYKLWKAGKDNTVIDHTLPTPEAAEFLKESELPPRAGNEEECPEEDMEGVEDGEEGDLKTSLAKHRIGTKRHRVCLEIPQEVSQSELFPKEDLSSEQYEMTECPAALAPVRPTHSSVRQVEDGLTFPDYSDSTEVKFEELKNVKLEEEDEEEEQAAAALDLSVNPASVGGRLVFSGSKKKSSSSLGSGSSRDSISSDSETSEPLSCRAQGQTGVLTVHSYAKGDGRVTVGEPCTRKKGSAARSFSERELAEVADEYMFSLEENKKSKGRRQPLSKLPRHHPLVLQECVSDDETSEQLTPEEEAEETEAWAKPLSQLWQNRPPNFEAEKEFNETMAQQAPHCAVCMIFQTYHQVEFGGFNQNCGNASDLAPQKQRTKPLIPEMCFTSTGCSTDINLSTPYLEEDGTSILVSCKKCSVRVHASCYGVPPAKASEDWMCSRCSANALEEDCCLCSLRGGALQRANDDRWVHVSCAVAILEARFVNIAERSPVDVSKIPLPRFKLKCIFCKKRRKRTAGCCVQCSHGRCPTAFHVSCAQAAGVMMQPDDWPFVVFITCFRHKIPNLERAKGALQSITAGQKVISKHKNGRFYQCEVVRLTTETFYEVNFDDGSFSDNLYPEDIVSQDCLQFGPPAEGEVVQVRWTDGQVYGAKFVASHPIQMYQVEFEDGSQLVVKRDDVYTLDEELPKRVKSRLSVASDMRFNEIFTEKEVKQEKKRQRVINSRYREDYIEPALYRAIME
# A number is an active result; - = inactive; ? = inconclusive; . = no result shown; ! = not confirmed by another sample; [ ] = another dose, or the depositor's remark. Sampled rows, rich in hits. Any-hit rate of the full collection: about 10%. Calls come from the whole dose curve; as a rule, active = well fitted curve in the direction sought with a large enough effect; inconclusive = small, poorly fitted or top-dose-only effect, or another doubt; inactive = no such curve, though single readings can be large; an effect the other way counts as inactive or inconclusive.
SMILES,GLS inhibitor,HP1b binding inh,BAZ2B inh,G9a inh,JMJD2A Tudor inh
CCC(C)NCCOCCOc1ccc(Cl)c(C)c1C (stereo unspecified),-,?,-,?,3.55µM
C#CCOCCOCCOCCNc1nc(N2CCN(C(=O)[C@H](Cc3cc4ccccc4[nH]3)n3cc(C(N)CC(C)C)nn3)CC2)nc(N2CCN(C(=O)[C@H](CCC(=O)O)n3cc(C(N)[C@H](C)CC)nn3)CC2)n1 (stereo partly specified),-,-,45µM,-[12.7 µM],56µM
CCc1cccc(C)c1NC(=S)N(CCCN1CCOCC1)Cc1cccnc1,-,-,-,-,-
N#Cc1c(-c2ccccc2)nc(SCC(=O)Nc2ccccc2)[nH]c1=O,-,-,-,?,-
CCC(C(=O)O)c1ccccc1 (stereo unspecified),.,.,.,-[2.33 µM],.
COc1cc2nc(C3CCC3)nc(N3CCN(c4ccccn4)CC3)c2cc1OC,-,-,50µM,50µM,?
Oc1ccc(CN2CCCCC2)c2cccnc12,-,-,3.16µM,?,8.91µM
CCOc1ccc(/C=C/c2nc(C#N)c(Nc3ccc(OC)cc3)o2)cc1,-,-,-,-,-
Cn1c(=O)n(CCOc2ccc(Cl)cc2Cl)c2ccccc21,-,-,-,?,-
O=C(NC(Cc1ccccc1)C(=O)O)/C(=C\c1ccccc1)NC(=O)c1ccc(Br)o1 (stereo unspecified),-,-,-,.,-
C/C(O)=C(/C#N)c1nc2ccccc2[nH]1,-,-,?,10µM,-
COC(=O)C1=C(C)N(Cc2ccccc2)C(=NCc2ccco2)N[C@H]1c1ccc(Br)cc1,.,.,79µM,-[12.7 µM],.
CCOc1ccc(C=NNc2ccc(S(=O)(=O)Nc3ccccc3C(=O)O)cc2[N+](=O)[O-])cc1OC,-,?,.,.,20µM
CCn1c(SCC(N)=O)nnc1-c1cc2c(C)nn(-c3ccccc3)c2s1,-,-,-,45µM,-
CCN=c1scc(C)n1/N=C/c1ccc(O)c(O)c1O,-,?,22µM,5µM,45µM
O=C(Nc1ccc(-c2n[nH]c(=S)o2)cc1)c1ccccc1,-,-,-,31.6µM,?
O=C(COC(=O)c1ccccc1Cc1ccccc1)NC1CCS(=O)(=O)C1 (stereo unspecified),-,-,-,.,-
O=c1c2ccccc2n(Cc2ccccc2Cl)c(=O)n1CCc1ccccc1,-,-,-,-,-
COc1ccc(CN(C)CC2CCCN(CCc3ccccc3C)C2)cc1O (stereo unspecified),-,-,-,.,-
COc1cccc(NC(=O)c2cnc(NS(=O)(=O)c3ccccc3)nc2)c1,-,.,.,.,.
CCOC(=O)C1(Cc2ccccc2C(F)(F)F)CCN(C(C)CSC)CC1 (stereo unspecified),-,-,-,-,-
CC1CCCCN1S(=O)(=O)c1ccc(C(=O)Nc2nnc(C3=COCCO3)o2)cc1 (stereo unspecified),-,-,89.1µM,-,-
CCN(CC)c1ccc(NC(=O)CCc2nc3cccnc3n2Cc2cccs2)c(C)c1,-,-,?,8.9µM,20µM
N#Cc1ccc(CC(C(=O)O)N2Cc3ccccc3C2=O)cc1 (stereo unspecified),-,-,-,-,-
N#C/C(=C\c1cn(CC(=O)O)c2ccccc12)C(=O)NCc1ccccc1,-,-,-,45µM,?
SMILES,GLS inhibitor,HP1b binding inh,BAZ2B inh,G9a inh,JMJD2A Tudor inh
O=C(NCc1ccccc1)C(=O)Nc1nccs1,-,-,-,13µM,?
Cc1ccc(NC(=O)N2CCC(NC(=O)c3cccc(C)c3)CC2)cc1,?,?,50µM,7.9µM,40µM
COc1cc(NC(=O)C2CCN(S(=O)(=O)c3c(C)noc3/C=C/c3ccccc3F)CC2)cc(OC)c1OC,-,-,-,-,-
CC(C)c1ccc(-c2nnc3n(CCc4ccccc4)c(=O)c4ccccc4n23)cc1,-,-,-,-,-
Cc1ccc[n+](CC(=O)c2ccc(-c3ccccc3)cc2)c1,-,-,-,-,-
CSCSC1=C(C#N)C(c2ccc(Cl)cc2)C(C(C)=O)=C(C)N1 (stereo unspecified),.,.,-,7.9µM,.
COc1cc(C)c(CN2CCN(C(C)C(=O)NC(C)c3ccccc3)CC2)cc1OC (stereo unspecified),-,-,-,-,-
O=C(/C=C/c1ccc(Br)o1)Nc1nnc(C2CC2)s1,.,.,-,56.2µM,.
NS(=O)(=O)c1cc(C(=O)N2CCc3ccccc32)c(Cl)cc1Cl,.,-,-,-,-
CCN(CC)C(=O)N1CCC(NC(=O)c2ccccc2)CC1,-,-,-,-,-
COc1ccc(NC(=O)CNC(c2ccccc2)c2ccccc2)cc1,-,?,79µM,.,20µM
COc1cccc(OCCn2ccnc2)c1,-,-,-,?,-
NS(=O)(=O)c1ccc(CNC(=O)/C=C/c2ccco2)cc1,?,?,56µM,40µM,?
CC(C)(C)c1ccc(CC(=O)N2CCC2(C)C(=O)NS(=O)(=O)c2ccccc2Cl)cc1 (stereo unspecified),-,.,.,.,.
O=C(OCc1ccccc1)c1c(-c2ccccc2)oc2c1C(OCCO)CCC2 (stereo unspecified),-,.,.,.,.
O=C(O)c1ccc(N2C(=O)CC(N3CCN(c4cccc(C(F)(F)F)c4)CC3)C2=O)cc1 (stereo unspecified),-,-,-,40µM,-
NC(Cc1cccc(-c2ccccc2CP(=O)(O)O)c1)C(=O)O (stereo unspecified),.,.,.,9.5µM!,.
CC(NCCOCCOc1ccccc1)c1ccccc1 (stereo unspecified),-,-,-,-,-
O=C(Nc1cccc(S(=O)(=O)NC2=NCCCCC2)c1)c1ccc(Cl)cc1,-,-,-,50µM,-
Cc1ccccc1N/N=C/c1ccc(C#N)cc1,-,-,?,10µM,-
COC(=O)Nc1ccc(S(=O)(=O)N2CCCCCC2)cc1,-,-,-,-,-
Oc1ccc(O)c2c1C1c3ccccc3C2c2ccccc21,.,.,39.8µM,3.55µM,.
COc1ccc(-c2cccc(-c3cc(=O)oc4ccc(C(C)(C)C)cc34)c2)cc1,-,-,.,-,-
Cc1ccccc1-c1csc(C(O)c2ccc(F)c(F)c2)n1 (stereo unspecified),-,.,.,.,.
COc1ccc(CN(CCC(c2ccccc2)c2ccco2)C(=O)c2ccco2)cc1 (stereo unspecified),-,-,?,?,?
COc1ccc(N=Nc2ccc(N)nc2N)cc1,-,?,39.8µM,28.2µM,39.8µM
COc1ccc(OC)c(S(=O)(=O)N2CCN3CCCC3C2)c1 (stereo unspecified),-,-,-,-,-
CCCCCOCC1CC(C/C(C)=N/Nc2nc(-c3ccccc3)cs2)C(=O)O1 (stereo unspecified),-,-,?,40µM,?
O=C1N(Cc2cccnc2)C[C@@H]2C[C@@H](c3ccc(C(F)(F)F)cc3)N3CCC[C@@]123,-,-,-,?,-

# From PubChem BioAssay
